Screens (PubChem BioAssay)
An excerpt weighted towards active compounds, which were near 0.52% of everything screened.
RGS4 inh = Inhibitors of Regulator of G Protein Signaling (RGS) 4: qHTS; Regulator of G-protein signaling 4 (Homo sapiens), P49798; Transcreener GDP fluorescence polarization, RGS4-accelerated GTP hydrolysis; Potency, µM (doses to about 114 µM), without a hit: at the highest dose activity change, negative = inhibition, most hits filed as inhibitors; 0.039% of 390,000 active; also: nearly all actives have a fitted effect of over 75% in size
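MLSMR compounds (23 nl, pin-transferred) preincubated 10 min at room temperature with a 500nM (2x) first reagent, then RGS4 at 900nM (2x) plus Transcreener GDP mix added; fluorescence polarization (620/688 nm) read before and after 90 min at 30 °C.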
USP2a block = qHTS Assay for Inhibitors of Ubiquitin-specific Protease USP2a Using CHOP2 as the Reporter; USP2 core, Ub-CHOP2 coupled fluorogenic reporter, 485/531; Potency, µM (doses to about 38.3 µM), for the others: top-dose activity change, negative = inhibition, actives largely listed as inhibitors; 0.01% of 330,000 active; AID 463254, 2010;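 also: plate controls were DMSO wells for no effect and full inhibition by NEM control for full effect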
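Deubiquitinase activity read as fluorescence (485/531 nm) after Ub-CHOP2 cleavage activates the enterokinase reporter on its substrate; USP2 core 10nM, Ub-CHOP2 and substrate 25nM each, 30min compound preincubation then 60min RT; data normalized to NEM, curves fitted.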
Eya2 phos inh = qHTS Assay for Inhibitors of the Phosphatase Activity of Eya2; recombinant Eya2, OMFP fluorescence dephosphorylation (OMFP is methylfluorescein phosphate); Potency, µM (highest dose often 76.9 µM), inactives show at the highest dose activity, negative = inhibition, usual class: inhibitors; 0.006% of 330,000 active
Target sequence (O00167 whole entry, looked up): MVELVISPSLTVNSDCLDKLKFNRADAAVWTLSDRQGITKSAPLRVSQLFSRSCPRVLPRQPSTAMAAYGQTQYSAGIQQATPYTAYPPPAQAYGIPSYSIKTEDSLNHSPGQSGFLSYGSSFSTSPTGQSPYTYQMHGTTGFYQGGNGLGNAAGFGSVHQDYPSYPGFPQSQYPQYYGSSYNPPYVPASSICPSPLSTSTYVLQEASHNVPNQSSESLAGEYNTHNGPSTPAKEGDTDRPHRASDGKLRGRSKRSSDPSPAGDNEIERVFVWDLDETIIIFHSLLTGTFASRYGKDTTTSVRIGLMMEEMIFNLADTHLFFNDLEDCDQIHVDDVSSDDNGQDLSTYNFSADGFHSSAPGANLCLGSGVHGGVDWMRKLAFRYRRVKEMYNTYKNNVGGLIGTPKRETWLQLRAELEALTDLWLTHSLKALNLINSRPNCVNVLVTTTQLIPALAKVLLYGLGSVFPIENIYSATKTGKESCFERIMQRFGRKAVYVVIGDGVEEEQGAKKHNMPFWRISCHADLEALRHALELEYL
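Eya2 protein (added as 0.2 uM solution) was preincubated with compound for 10 min at ambient temperature in 50 mM HEPES pH 7.5, 50 mM NaCl, 5 uM MgCl2, 0.05% BSA, 1 mM DTT. OMFP (added at 50 uM) then reacted 10 min; fluorescence read at 485/525 nm.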
GCN5L2 inh = qHTS Assay for Inhibitors of GCN5L2; Histone acetyltransferase KAT2A (Homo sapiens), Q92830; GCN5L2 HAT assay, ThioGlo1 CoA-SH fluorescence; Potency, µM (series often up to 58.9 µM), for inactives: top-dose activity change, negative = inhibition, usual class: inhibitors; 0.21% of 390,000 active; AID 504327, 2011
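Titration-based screen in which CoA formation is detected via maleimide probe ThioGlo1 (50uM) turning fluorescent on thiol reaction; substrates H3(1-25) 75uM and acetyl-CoA 70uM, GCN5L2 20nM, 20 min incubation at room temperature.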
Chronic BCR inh = qHTS Assay to Find Inhibitors of Chronic Active B-Cell Receptor Signaling; Potency, µM (titrated, usually from 46.1 µM), for inactives: at the highest dose activity change, negative = inhibition, usual class: inhibitors; AID 493014, 2011; ABC-DLBCL IkBa-CBG/CBR reporter, luminescence ratio, 4 h; 0.05% of 340,000 active; active = well fitted inhibition curve with a large enough effect in the signal ratio, with a control signal flat, not every such curve was filed as active; inconclusive = small, poorly fitted or top-dose-only effect, or effect the other way, or a change in a side signal; the % refers to the signal ratio;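 also: plate controls were basal doxycycline-induced cells for no effect and cells given 10 µM MG132 for full effect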
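TMD8 human ABC-DLBCL cells with doxycycline-inducible IκBα–green luciferase fusion and unfused red luciferase, in 0.5% FBS medium; compounds up to 46 uM, 4 h at 37C. Green/red luminescence ratio, filter-overlap corrected, fitted to concentration-response curves.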
uPA surface inh = qHTS for Inhibitors of Cell Surface uPA Generation; Potency, µM (top dose mostly 38.3 µM), inactives show at the highest dose activity change, negative = inhibition, usual class: inhibitors; 0.31% of 330,000 active; cell surface uPA generation assay, qHTS; active = well fitted inhibition curve with a large enough effect; inconclusive = small, poorly fitted or top-dose-only effect; inactive = no such curve, though single readings can be large or run the other way; tested in mouse RAW 264.7 cells; also: nearly all actives have a fitted effect of over 55% in size
Active calls of the source: *; ? = inconclusive; . = no result given. Unless noted, calls follow the shape of the dose curve; as a rule, active = well fitted curve in the direction sought with a large enough effect; inconclusive = small, poorly fitted or top-dose-only effect, or another doubt; inactive = no such curve, though single readings can be large; an effect the other way counts as inactive or inconclusive. Unless noted, % is scaled to controls: 0 for no effect and ±100 for the full control effect; potency is read from the fitted curve at half-maximal effect.

SMILES	RGS4 inh	USP2a block	Eya2 phos inh	GCN5L2 inh	Chronic BCR inh	uPA surface inh
COc1ccc(N2CC(NC(=O)/C=C\c3ccc4c(c3)OCO4)CC2=O)cc1 (centres undefined)	-7%	.	.	-7%	-15%	.
O=C1c2ccccc2NC(c2ccc3c(c2)OCO3)N1Cc1ccco1 (centres undefined)	-4%	.	.	.	.	.
CN(C)CCCNc1cc(O)c2ncccc2c1	3%	-1%	5%	-5%	5%	4µM*
C=CC(=O)NC(C)(C)Cc1ccccc1	8%	-2%	9%	18µM*	-10%	-2%
O=C(Nc1n[nH]c(=S)s1)c1ccco1	?	2%	1%	32µM*	0%	2%
C#CCOCCOCCOCCNc1nc(N2CCN(C(=O)CCCCCCCCCCNC(=O)[C@H]([C@@H](C)CC)n3cc(CCCCCN)nn3)CC2)nc(N2CCN(C(=O)CCCCCCCCCCNC(=O)[C@@H]([C@H](C)O)n3cc(C)nn3)CC2)n1	-54%	10µM*	28µM*	-8%	?	?
COc1cc(OC)c(NC(=O)C2=C(C)C(=O)OC23CCCCCC3)cc1Cl	-1%	.	.	-11%	.	.
O=C(CSc1nnc(-c2ccccc2Cl)o1)Nc1ccccn1	3%	1%	-1%	-8%	?	10µM*
Cc1ccc2oc3c(c(=O)c2c1)C(c1ccccc1F)N(CCCN1CCOCC1)C3=O (centres undefined)	1%	.	.	5%	.	.
COc1ccc2[nH]cc(CCNC(=O)c3cnn(-c4ccccc4Cl)c3C3CCN(C(=O)OC(C)(C)C)CC3)c2c1	2%	.	.	-25%	.	.
CCn1c2ccccc2c2cc(NC(=O)CSc3nnc(-c4ccc(OC)c(OC)c4)n3N)ccc21	21%	-1%	-10%	5.6µM*	1%	-1%
C/C(CC(=O)Nc1ccc(Cl)cc1C(F)(F)F)=N\NC(N)=S	-45%	0%	-5%	-4%	11µM*	5%
COc1cc(C(=O)NS(=O)(=O)c2ccccc2C)ccc1Cc1cn(C)c2ccc(NC(=O)OC3CCCC3)cc12	.	-17%	-5%	7.1µM*	?	.
COc1ccc(N/N=C/c2c(C(=O)O)ccc3ccccc23)cc1	-17%	7%	13%	-8%	?	10µM*
Cc1c(NC(=O)/C(C#N)=C/c2c(Oc3ccccc3)nc3ccccn3c2=O)c(=O)n(-c2ccccc2)n1C	-12%	1%	-2%	-1%	18µM*	-7%
Cn1nnnc1SCCCNCc1cc(Br)ccc1OCc1ccccc1	15%	.	.	-8%	.	.
CCCNC(=O)COCc1cc(-c2ccc(F)cc2)on1	-13%	.	.	2%	?	.
C[C@H](Cc1ccc(O)c(O)c1)[C@@H](C)Cc1ccc(O)c(O)c1	15µM*	.	-4%	?	.	.
CCCCOc1ccc(C(=O)Nc2cc(C)c(OCC(=O)N3CCOCC3)c(C)c2)cc1	-17%	4%	-4%	-4%	?	-5%
CSCC[C@H](NC(=O)[C@H](CC(C)C)NC(=O)[C@@H]1CCCN1C(=O)[C@H](Cc1ccccc1)NC(=O)[C@H](Cc1ccccc1)NC(=O)[C@H](CCC(N)=O)NC(=O)[C@H](CCC(N)=O)NC(=O)[C@@H]1CCCN1C(=O)[C@H](CCCCN)NC(=O)[C@@H]1CCCN1C(=O)[C@@H](N)CCCN=C(N)N)C(N)=O	.	.	.	14%	.	.
Nc1c(C(=O)Nc2ccc(F)c(F)c2)sc2nc(-c3ccncc3)ccc12	-13%	.	.	0%	.	.
Cc1ccc(C2(C)NC(=O)N(CC(=O)NCCC3=CCCCC3)C2=O)cc1 (centres undefined)	0%	1%	-10%	-1%	-3%	3%
